{"source": "PubChem BioAssay (Tox21)", "note": "Records with an inconclusive call do not appear. Values without a mark were called inactive. The source made the active and inactive calls. Calls come from the whole dose curve; as a rule, active = well fitted cell-killing curve with a large enough effect in the repeat runs (not every such curve was filed as active); inconclusive = weak or mixed curves, or effect the other way; inactive = no such curve, though single readings can be large or run the other way. % is set by controls: 0 for no effect and ±100 for the full control effect; potency is the fitted concentration of half-maximal effect."}
{"assay": "qHTS assay to identify small molecule antagonists of the estrogen related receptor signaling pathway with the pleiotropic PPARgamma coactivator (PGC) from Tox21 10K library - cell viability counter screen (AID 1224840); note: nearly all actives have a fitted effect of over 40% in size", "conditions": "PGC/ERR reporter cells viability, CellTiter-Fluor, 17.5 h; series mostly up to 92.4 µM; viability change, negative = cytotoxic: at the top concentration", "from_the_text": "National Center for Advancing Translational Sciences [NCATS]\nNIH Chemical Genomics Center [NCGC]\nU.S. Environmental Protection Agency [EPA]\nNational Institutes of Environmental Health Sciences [NIEHS]\nNational Toxicology Program [NTP]\nU.S. Food and Drug Administration [FDA]\nEstrogen related receptors (ERRs), the first orphan nuclear receptors discovered, play an important role in the control of cellular energy metabolism. ERRs are required for high-energy production in response to the environmental challenges. The pleiotropic PPARgamma coactivator (PGC) is a major partner of ERR and a key regulator in energy homeostasis. Together they have been implicated in the etiology of metabolic disorders such as Type 2 diabetes and metabolic syndrome. ERR-alpha was also identified as an adverse marker for breast cancer progression; ERR-alpha-positive tumors have a poor prognosis. To screen and to identify environmental compounds that perturb the ERR and PGC/ERR signaling pathways could provide valuable information for potential therapeutic or preventive measures in the treatment of metabolic disease. To differentiate true PGC/ERR antagonists or agonist from cytotoxic substances, the assay is multiplexed with cell viability assay.\nTox21 Assay Protocol Summary:\nThe PGC/ERR cells were dispensed at 2,000 cells/5 ul/well in 1536-well white plates using a Multidrop dispenser. After the assay plates were incubated at a 37 C/5% CO2 incubator for 6 hours, 23 nL of compounds dissolved in DMSO, positive and negative controls or DMSO only was transferred to the assay plate by a pin tool. The plates were incubated at 37 C for 17.5 hours. 1 ul/well of CellTiter-Fluor reagent was added into the assay plates using a Flying Reagent Dispenser. After 30-minute incubation at 37 C/5% CO2, the fluorescence intensity in the plates was measured using a ViewLux plate reader."}
{"smiles": "COC(=O)CC(=O)C(C)(C)C", "viability change, negative = cytotoxic": "-6.78%"}
{"smiles": "C[N+]1(C)CCC(=C(c2ccccc2)c2ccccc2)CC1", "viability change, negative = cytotoxic": "1.93% [at 42.5 µM]"}
{"smiles": "Nc1ccc(Cl)cc1[N+](=O)[O-]", "viability change, negative = cytotoxic": "-15.2%"}
{"smiles": "C=CCOC(=O)/C=C\\C(=O)OCC=C", "viability change, negative = cytotoxic": "0.803%"}
{"smiles": "CC(C)(C)CC(C)(C)c1ccc(OCCO)cc1", "Potency": "54.2 µM (active)"}
{"smiles": "COc1ccc([C@@H]2Sc3ccccc3NC(=O)[C@@H]2O)cc1", "viability change, negative = cytotoxic": "-24.5% [at 42.5 µM]"}
{"smiles": "NCC1CCCC(CN)C1", "note": "(stereo not given)", "viability change, negative = cytotoxic": "1.17%"}
{"smiles": "CNC(=O)N(c1ccccc1)c1ccccc1", "viability change, negative = cytotoxic": "7.21%"}
{"smiles": "N#C[C@@H]1C[C@@H]2C[C@@H]2N1C(=O)[C@@H](N)C12CC3CC(CC(O)(C3)C1)C2", "viability change, negative = cytotoxic": "14.4% [at 42.5 µM]"}
{"smiles": "C=CC(C)(O)CCCC(C)CCCC(C)CCCC(C)C", "note": "(stereo not given)", "viability change, negative = cytotoxic": "6.02%"}
{"smiles": "CC(C)CCCCCCOC(=O)CCCCC(=O)OCCCCCCC(C)C", "viability change, negative = cytotoxic": "4.58%"}
{"smiles": "CC1=CC(=O)CC(C)(C)C1(O)/C=C/C(C)=C\\C(=O)O", "note": "(stereo not given)", "viability change, negative = cytotoxic": "2.11%"}
{"smiles": "CCN(Cc1cccc(S(=O)(=O)O)c1)c1ccc(C(=C2C=CC(=[N+](CC)Cc3cccc(S(=O)(=O)[O-])c3)C=C2)c2ccccc2)cc1", "viability change, negative = cytotoxic": "-5.59% [at 42.5 µM]"}
{"smiles": "CC1(C)C2=CCCC(C)(C)[C@]23CC[C@H]1C3", "viability change, negative = cytotoxic": "-5.7%"}
{"smiles": "CC1=C(C=O)C(C)(C)CCC1", "viability change, negative = cytotoxic": "8.86%"}
{"smiles": "O=C(O)Cc1ccc(-c2ccccc2)cc1", "viability change, negative = cytotoxic": "0.693% [at 42.5 µM]"}
{"smiles": "CCCCC(CC)CNCC(CC)CCCC", "note": "(stereo not given)", "viability change, negative = cytotoxic": "12.7%"}
{"smiles": "CCC(=O)OC/C=C/c1ccccc1", "Potency": "inactive"}
{"smiles": "CC1=CC(O)CC(C)(C)C1", "note": "(stereo not given)", "viability change, negative = cytotoxic": "11.1%"}
{"smiles": "c1ccc(COCc2ccccc2)cc1", "viability change, negative = cytotoxic": "8.08%"}
{"smiles": "CC1CC(=O)NN=C1c1ccc(NCC(C)(C)NCC(O)COc2cc(Cl)ccc2C#N)cc1", "note": "(stereo not given)", "viability change, negative = cytotoxic": "2.69% [at 42.5 µM]"}
{"smiles": "CCCCOC(=O)CCS", "viability change, negative = cytotoxic": "0.142%"}
{"smiles": "CCCCCCOC(=O)CCCCCCCC(=O)OCCCCCC", "viability change, negative = cytotoxic": "7.58%"}
{"smiles": "CCOC(=O)[C@@H](C)Oc1ccc(Oc2nc3ccc(Cl)cc3o2)cc1", "viability change, negative = cytotoxic": "-16.9%"}
{"smiles": "O=S(=O)(c1ccccc1)c1ccc(Cl)cc1", "viability change, negative = cytotoxic": "-1.09%"}
{"smiles": "CN1Cc2cc(C(=O)N3CCC(C4CCNCC4)CC3)ccc2N[C@@H](CC(=O)O)C1=O", "viability change, negative = cytotoxic": "0.637% [at 42.5 µM]"}
{"smiles": "O=C(N/N=C/c1ccc([N+](=O)[O-])o1)c1ccc(O)cc1", "viability change, negative = cytotoxic": "-24.4% [at 42.5 µM]"}
{"smiles": "CO[Si](C)(OC)OC", "viability change, negative = cytotoxic": "2.12%"}
{"smiles": "O=C1NCCN1", "viability change, negative = cytotoxic": "11.2%"}
{"smiles": "CC(C)CCCCCOC(=O)CCCCC(=O)OCCCCCC(C)C", "viability change, negative = cytotoxic": "-1.42%"}
{"smiles": "CC(=O)Nc1ccc(N)cc1", "viability change, negative = cytotoxic": "-9.44%"}
{"smiles": "CC1=NN(c2ccc(C(=O)O)cc2)C(=O)C1", "viability change, negative = cytotoxic": "-0.623%"}
{"smiles": "COc1cc2c(N3CCN(C(=O)Nc4ccc(OC(C)C)cc4)CC3)ncnc2cc1OCCCN1CCCCC1", "Potency": "29.8 µM (active)"}
{"smiles": "CCC(C(=O)OCCN(CC)CC)c1ccccc1", "note": "(stereo not given)", "viability change, negative = cytotoxic": "23.1% [at 42.5 µM]"}
{"smiles": "CCCCCCCCCOC(C)=O", "viability change, negative = cytotoxic": "5.03%"}
{"smiles": "O=C(NCCCN1CCOCC1)c1ccc(Cl)cc1", "viability change, negative = cytotoxic": "3.62% [at 42.5 µM]"}
{"smiles": "CN(C)CCOC1=Cc2ccccc2Sc2ccc(Cl)cc21", "viability change, negative = cytotoxic": "1.5% [at 42.5 µM]"}
{"smiles": "O=C(CS)OCCOC(=O)CS", "viability change, negative = cytotoxic": "1%"}
{"smiles": "Cc1oc(C)c(C(=O)Nc2ccccc2)c1C", "viability change, negative = cytotoxic": "-4.68%"}
{"smiles": "COc1cc2[nH]c(=O)[nH]c(=O)c2cc1OC", "viability change, negative = cytotoxic": "6.9% [at 42.5 µM]"}
